Assay results published in PubChem BioAssay (EPA / NIEHS).
Records with an inconclusive call do not appear. Activity calls are given as the source filed them. How the source made its calls: active means hit-call score of the fitted dose curve at least 0.9, where 1 is the maximum; inconclusive means response in the unintended direction; inactive means score below 0.9.

tested on: not listed separately; assay: ACEA_AR_agonist_AUC_viability: ACEA Biosciences xCELLigence Real-Time Cell Analysis on Androgen Receptor Agonism for Viability (AID 2283775);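 on AC50: viability read 80 hours after compound addition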
In short: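 22Rv1 cells; impedance growth kinetics; 8-pt 1:4 dilutions from 100 uM top final, ≤0.5% DMSO; n = 2; 80 h read; AUC viability, loss-of-signal vs DMSO.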

Row | Compound | outcome | AC50
1 | C=C[Si](C)(C)O[Si](C)(C)C=C | inactive | –
2 | CCCCC/C=C\CCC=O | – | 16.6 µM (active)
3 | CC(C)(C)c1ccc(OC(=O)c2ccccc2O)cc1 | – | 0.106 µM (active)
4 | CC(=O)OC(C)C | inactive | –
5 | CCO[Si](C)(OCC)OCC | inactive | –
6 | OC1CCCC1 | inactive | –
7 | c1ccc2c(c1)ccc1cc3c(ccc4ccccc43)cc12 | – | 0.341 µM (active)
8 | O=C(O)CCCC[C@@H]1SC[C@@H]2NC(=O)N[C@@H]21 | inactive | –

tested on: not listed separately; assay: ACEA_AR_antagonist_AUC_viability: ACEA Biosciences xCELLigence Real-Time Cell Analysis on Androgen Receptor Antagonism for Viability (AID 2283776);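 further: 22Rv1 human prostate cancer cells growing on impedance electrode plates; area under impedance growth curve at 80 h after dosing as viability; hits lower the growth signal relative to DMSO meaning cytotoxicity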
In short: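 Impedance read-out (RT-CES): area under growth curve at 80 h post-dose, loss of signal scored vs DMSO baseline. 22Rv1 cells; 8-pt 1:4 series, top 100 uM final, ≤0.5% DMSO; biological duplicate.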

Row | Compound | outcome | AC50
9 | Cc1cc(C)c(C(=O)O)c(C)c1 | inactive | –
10 | CC1=NN(c2cc(S(=O)(=O)O)ccc2Cl)C(=O)C1N=Nc1ccccc1 (stereo unspecified) | inactive | –
11 | Cc1ccc(C(C)c2ccc(C)c(C)c2)cc1C | inactive | –
12 | CCN(CCC#N)c1ccc(N=Nc2c(Cl)cc([N+](=O)[O-])cc2Cl)cc1 | – | 3.41 µM (active)
13 | CCCCCCCCCCCCCOP(=O)(O)O | inactive | –
14 | OC1CCCCCCCCCCC1 | inactive | –
15 | CC/C=C\C/C=C\C/C=C\CCCCCCCC(=O)O | inactive | –
16 | Oc1ccc(Cl)cc1Cc1cc(Cl)ccc1O | – | 8.53 µM (active)
17 | CNC(=S)NN | inactive | –
18 | CCCCCCC1(C)CCC(=O)O1 (stereo unspecified) | inactive | –
19 | CCOC(=O)CC | inactive | –
20 | O=C(c1ccccc1)C1CCC1 | – | 0.391 µM (active)
21 | CCCCCCCOC(=O)CCC | inactive | –
22 | CCCCCCCC/C=C\CCCCCCCC(=O)O | inactive | –
23 | CCCCCCCCO[C@@H]1O[C@H](CO)[C@@H](O)[C@H](O)[C@H]1O | inactive | –
24 | CC=C1CC2C=CC1C2 (stereo unspecified) | inactive | –
25 | O=C(C(Cl)Cl)N1CCOC12CCCCC2 | – | 11 µM (active)

Row | Compound | outcome | AC50
26 | CCCc1ccc(OC)cc1 | inactive | –
27 | c1c[nH]cn1 | inactive | –
28 | CCCCC(CC)CCC(CC(C)C)OS(=O)(=O)O (stereo unspecified) | inactive | –
29 | CC1=CC[C@H]2C[C@@H]1C2(C)C | inactive | –
30 | CCCCCCCC[N+](C)(CCCCCCCC)CCCCCCCC | – | 0.925 µM (active)
31 | C1=Cc2ccccc2C1 | inactive | –
32 | CN(C)c1ccc(C(=N)c2ccc(N(C)C)cc2)cc1 | – | 3.19 µM (active)
33 | NC(=O)N=NC(N)=O | – | 4.59 µM (active)
34 | CCCCC/C=C\C/C=C\CCCCCCCC(=O)OC | inactive | –
35 | C=C[Si](C)(C)O[Si](C)(C)C=C | inactive | –
36 | CCCCC/C=C\CCC=O | inactive | –
37 | CC(C)(C)c1ccc(OC(=O)c2ccccc2O)cc1 | – | 0.0777 µM (active)
38 | CC(=O)OC(C)C | inactive | –
39 | CCO[Si](C)(OCC)OCC | inactive | –
40 | OC1CCCC1 | – | 0.475 µM (active)
41 | c1ccc2c(c1)ccc1cc3c(ccc4ccccc43)cc12 | – | 0.287 µM (active)
42 | O=C(O)CCCC[C@@H]1SC[C@@H]2NC(=O)N[C@@H]21 | inactive | –

tested on: not listed separately; assay: ACEA_ER_AUC_viability: ACEA Biosciences xCELLigence Real-Time Cell Analysis on Estrogen Receptor Agonism for Viability (AID 2283782);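 further: hit means loss of impedance signal meaning reduced cell growth or viability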
In short: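 Continuous-exposure impedance cell analysis uses T-47D cells in charcoal-stripped serum, eight 1:4 dilutions topping at 100 uM final, biological duplicate. Area under the growth curve at 80 h is fitted against DMSO baseline.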

Row | Compound | outcome | AC50
43 | Cc1cc(C)c(C(=O)O)c(C)c1 | inactive | –
44 | CC1=NN(c2cc(S(=O)(=O)O)ccc2Cl)C(=O)C1N=Nc1ccccc1 (stereo unspecified) | inactive | –
45 | Cc1ccc(C(C)c2ccc(C)c(C)c2)cc1C | – | 50 µM (active)
46 | CCN(CCC#N)c1ccc(N=Nc2c(Cl)cc([N+](=O)[O-])cc2Cl)cc1 | inactive | –
47 | CCCCCCCCCCCCCOP(=O)(O)O | – | 48.7 µM (active)
48 | OC1CCCCCCCCCCC1 | inactive | –
49 | CC/C=C\C/C=C\C/C=C\CCCCCCCC(=O)O | inactive | –
50 | Oc1ccc(Cl)cc1Cc1cc(Cl)ccc1O | – | 17.7 µM (active)
51 | CNC(=S)NN | inactive | –
52 | CCCCCCC1(C)CCC(=O)O1 (stereo unspecified) | inactive | –
53 | CCOC(=O)CC | inactive | –
54 | O=C(c1ccccc1)C1CCC1 | inactive | –
55 | CCCCCCCOC(=O)CCC | inactive | –
56 | CCCCCCCC/C=C\CCCCCCCC(=O)O | – | 50 µM (active)
57 | CCCCCCCCO[C@@H]1O[C@H](CO)[C@@H](O)[C@H](O)[C@H]1O | inactive | –
58 | CC=C1CC2C=CC1C2 (stereo unspecified) | inactive | –
59 | O=C(C(Cl)Cl)N1CCOC12CCCCC2 | – | 14.5 µM (active)

Row | Compound | outcome | AC50
60 | CCCc1ccc(OC)cc1 | inactive | –
61 | c1c[nH]cn1 | inactive | –
62 | CCCCC(CC)CCC(CC(C)C)OS(=O)(=O)O (stereo unspecified) | inactive | –
63 | CC1=CC[C@H]2C[C@@H]1C2(C)C | inactive | –
64 | CCCCCCCC[N+](C)(CCCCCCCC)CCCCCCCC | – | 1.92 µM (active)
65 | C1=Cc2ccccc2C1 | inactive | –
66 | CN(C)c1ccc(C(=N)c2ccc(N(C)C)cc2)cc1 | – | 32.3 µM (active)
67 | NC(=O)N=NC(N)=O | inactive | –
68 | CCCCC/C=C\C/C=C\CCCCCCCC(=O)OC | – | 65.3 µM (active)
69 | C=C[Si](C)(C)O[Si](C)(C)C=C | inactive | –
70 | CCCCC/C=C\CCC=O | inactive | –
71 | CC(C)(C)c1ccc(OC(=O)c2ccccc2O)cc1 | – | 66.2 µM (active)
72 | CC(=O)OC(C)C | inactive | –
73 | CCO[Si](C)(OCC)OCC | inactive | –
74 | OC1CCCC1 | inactive | –
75 | O=C(O)CCCC[C@@H]1SC[C@@H]2NC(=O)N[C@@H]21 | inactive | –

target: AR (gene 367) (UniProt P10275); assay: ACEA_AR_agonist_80hr: ACEA Biosciences xCELLigence Real-Time Cell Analysis on Androgen Receptor Agonism for Proliferation (AID 2283783);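 further: hits increase impedance growth signal above DMSO baseline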
Sequence (P10275 whole entry, looked up): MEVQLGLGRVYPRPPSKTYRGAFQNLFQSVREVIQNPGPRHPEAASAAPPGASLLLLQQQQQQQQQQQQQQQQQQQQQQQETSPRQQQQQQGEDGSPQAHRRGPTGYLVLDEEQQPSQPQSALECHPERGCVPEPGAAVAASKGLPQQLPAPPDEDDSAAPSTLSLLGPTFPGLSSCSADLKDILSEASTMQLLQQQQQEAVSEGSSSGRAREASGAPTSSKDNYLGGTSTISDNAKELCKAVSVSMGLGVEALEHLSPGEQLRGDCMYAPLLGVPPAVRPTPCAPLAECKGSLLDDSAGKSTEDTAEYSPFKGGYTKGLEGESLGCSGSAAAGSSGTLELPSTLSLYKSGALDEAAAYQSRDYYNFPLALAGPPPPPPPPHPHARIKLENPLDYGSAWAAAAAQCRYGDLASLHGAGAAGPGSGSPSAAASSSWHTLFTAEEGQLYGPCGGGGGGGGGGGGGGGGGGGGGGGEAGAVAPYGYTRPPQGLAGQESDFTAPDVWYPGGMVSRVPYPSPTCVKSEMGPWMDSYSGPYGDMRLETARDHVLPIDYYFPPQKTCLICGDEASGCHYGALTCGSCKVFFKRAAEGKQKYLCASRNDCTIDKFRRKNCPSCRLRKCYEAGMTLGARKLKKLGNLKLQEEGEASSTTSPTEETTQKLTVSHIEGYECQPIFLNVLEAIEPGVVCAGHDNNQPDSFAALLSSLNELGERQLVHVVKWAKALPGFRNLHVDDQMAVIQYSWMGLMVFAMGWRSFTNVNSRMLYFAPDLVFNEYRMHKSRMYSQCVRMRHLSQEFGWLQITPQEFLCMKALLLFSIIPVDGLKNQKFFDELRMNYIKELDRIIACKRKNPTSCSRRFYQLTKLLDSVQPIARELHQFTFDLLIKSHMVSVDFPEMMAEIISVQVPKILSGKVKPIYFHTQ
In short: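 Real-time cell-growth kinetics were recorded by electrode impedance in 22Rv1 cells exposed to test chemicals up to 100 uM final; the 80 h timepoint served as the readout, fitted upward relative to DMSO controls, in biological duplicate.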

Row | Compound | outcome
76 | Oc1ccc(Cl)cc1Cc1cc(Cl)ccc1O | inactive
77 | CCCc1ccc(OC)cc1 | inactive
78 | CCCCC/C=C\CCC=O | inactive

target: AR (gene 367) (UniProt P10275); assay: ACEA_AR_antagonist_80hr: ACEA Biosciences xCELLigence Real-Time Cell Analysis on Androgen Receptor Antagonism for Proliferation (AID 2283787);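 further: 22Rv1 human prostate cancer cells with growth followed by electrical impedance; hits lower the impedance growth signal relative to DMSO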
In short: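 Using 22Rv1 cells held in assay medium, we dosed compounds (100 uM maximum final, 1:4 serial, eight points, 0.5% DMSO at top) and recorded cell-electrode impedance; the 80 hr timepoint was analyzed against DMSO.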

Row | Compound | AC50 | outcome
79 | Oc1ccc(Cl)cc1Cc1cc(Cl)ccc1O | 10.2 µM (active) | –
80 | CCCc1ccc(OC)cc1 | – | inactive
81 | CCCCC/C=C\CCC=O | – | inactive
